Screening results: PubChem, National Center for Advancing Translational Sciences (NCATS)
This is a sample that favours compounds with a hit; in the whole collection about 7% have one here.
PI5P4Ka inh: blocks human PI5P4K alpha kinase activity. PI5P4Kalpha enzyme, ADP-Glo luminescence, 60 min; stronger effect = lower value. max response, %. 330,000 compounds, 1.2% hits; active = max response of -50% or lower; inconclusive = between -30% and -50%; inactive = -30% or higher; note: value at the top dose of about 77 µM; % is set by controls: 0 for no effect and ±100 for the full control effect
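PI5P4Kalpha ADP-Glo assay; 5 microM ATP final; 60 min RT reaction; HEPES pH 7.4/EGTA/CHAPS, 5% DMSO; controls lacking substrate or enzyme; luminescent end-point.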
PLK1 PBD inh: inhibitors of human PLK1 polo-box domain binding; P53350; Plk1 PBD binding of FITC phosphopeptide, fluorescence polarization; Potency, µM, without a hit: max response, negative = inhibition, actives largely listed as inhibitors; 360,000 compounds, 2.8% hits; AID 720504; note: potency is the fitted concentration of half-maximal effect; series mostly up to about 57 µM; % is set by controls: 0 for no effect and ±100 for the full control effect; nearly all actives have a fitted effect of over 65% in size
JMJD2A Tudor: inhibitors of human JMJD2A Tudor domain | Potency, µM (series often up to 114 µM), inactives show at the highest dose activity change, negative = inhibition, usual class: inhibitors | AID 504339 | O75164 | AlphaScreen JMJD2A-Tudor / H3K4me3 peptide binding | 390,000 compounds, 4.4% hits; note: potency is the fitted concentration of half-maximal effect; % is set by controls: 0 for no effect and ±100 for the full control effect; nearly all actives have a fitted effect of over 50% in size
KAT2A inh: inhibitors of human GCN5L2 histone acetyltransferase; Q92830; GCN5L2 HAT assay, ThioGlo1 CoA-SH fluorescence; Potency, µM (titrated, usually from 58.9 µM), for the others: at the highest dose activity change, negative = inhibition, most hits filed as inhibitors; 390,000 compounds, 0.21% hits; note: potency is the fitted concentration of half-maximal effect; % is set by controls: 0 for no effect and ±100 for the full control effect
Target sequence (Q92830 whole entry, looked up): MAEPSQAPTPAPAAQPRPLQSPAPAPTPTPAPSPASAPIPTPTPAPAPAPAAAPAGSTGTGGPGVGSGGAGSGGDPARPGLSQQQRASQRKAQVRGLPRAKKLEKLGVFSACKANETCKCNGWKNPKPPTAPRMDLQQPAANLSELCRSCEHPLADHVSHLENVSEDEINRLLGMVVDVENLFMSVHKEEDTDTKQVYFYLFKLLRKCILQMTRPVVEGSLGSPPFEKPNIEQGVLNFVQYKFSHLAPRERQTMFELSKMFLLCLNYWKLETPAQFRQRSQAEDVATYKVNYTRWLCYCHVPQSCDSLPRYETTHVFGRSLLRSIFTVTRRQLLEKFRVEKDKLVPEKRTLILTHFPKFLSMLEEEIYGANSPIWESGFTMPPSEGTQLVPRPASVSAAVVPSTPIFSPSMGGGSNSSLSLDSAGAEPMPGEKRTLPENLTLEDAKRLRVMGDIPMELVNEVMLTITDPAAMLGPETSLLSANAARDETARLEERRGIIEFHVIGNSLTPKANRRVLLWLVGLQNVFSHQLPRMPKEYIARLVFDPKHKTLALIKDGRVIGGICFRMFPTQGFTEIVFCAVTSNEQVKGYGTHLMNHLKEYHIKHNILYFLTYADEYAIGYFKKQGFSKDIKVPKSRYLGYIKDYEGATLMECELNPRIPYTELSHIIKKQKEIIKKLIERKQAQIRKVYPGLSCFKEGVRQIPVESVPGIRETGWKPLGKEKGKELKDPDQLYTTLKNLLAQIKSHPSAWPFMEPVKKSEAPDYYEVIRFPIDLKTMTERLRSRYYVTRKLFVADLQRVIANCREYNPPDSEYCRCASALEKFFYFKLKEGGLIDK
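GCN5L2 (20 nM) in 50mM HEPES pH 7.5, 0.1mM EDTA, 0.01% Tween-20 preincubated 15 min with compounds at room temperature. Reaction started with H3(1-25) 75uM, acetyl-CoA 70uM, ThioGlo1 50uM; CoA-thiol fluorescence (Ex340/Em540) read at 0 and 20 min.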
HP1b binding inh: blocks HP1-beta chromodomain binding to methylated histone tails. P83916. AlphaScreen HP1-beta / biotin-H3K9me3 peptide binding. Potency, µM (series often up to 114 µM), without a hit: top-dose activity change, negative = inhibition, usual class: inhibitors. 390,000 compounds, 0.56% hits. AID 540317; note: potency is the fitted concentration of half-maximal effect; nearly all actives have a fitted effect of over 70% in size
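Compound inhibition of the preformed complex between 50 nM HP1-beta and 50 nM biotinylated H3K9me3 peptide was read by AlphaScreen. Buffer was PBS pH 7.4 with 0.01% Tween-20. Incubations ran 30 min at room temperature, with 10 ug/mL donor/acceptor beads.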
BAZ2B inh: BAZ2B (human) inhibition; Q9UIF8; AlphaScreen BAZ2B-H3K14Ac peptide displacement; Potency, µM (highest dose often 114 µM), inactives show at the top dose activity change, negative = inhibition, actives largely listed as inhibitors; 360,000 compounds, 4.4% hits; AID 504333; note: potency is the fitted concentration of half-maximal effect; % is set by controls: 0 for no effect and ±100 for the full control effect; nearly all actives have a fitted effect of over 60% in size
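Compounds, titrated to a top concentration of 110 uM, were incubated 30 min at room temperature with preformed BAZ2B/acetyl-K14 H3 peptide complex (50 nM each). Proximity signal was measured by AlphaScreen after 20 min with beads.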
Numbers without * were called inactive; ? = inconclusive; . = no result shown; [ ] = dose if it differs, or a comment. Unless noted, calls come from the whole dose curve; as a rule, active = well fitted curve in the direction sought with a large enough effect; inconclusive = small, poorly fitted or top-dose-only effect, or another doubt; inactive = no such curve, though single readings can be large; an effect the other way counts as inactive or inconclusive.

SMILES | PI5P4Ka inh | PLK1 PBD inh | JMJD2A Tudor | KAT2A inh | HP1b binding inh | BAZ2B inh
O=C1c2ccccc2C(=O)N1c1cccc2cnccc12 | . | . | -4.1% | . | . | .
CCn1c(SCC(=O)Nc2nc(-c3ccc(C)cc3)cs2)nnc1-c1ccccc1 | . | -3.2% | -23.0% | -27.2% | 11.8% | -7.0%
Clc1cccc(Cc2c(C3CCCCC3)nc3ccc(Br)cn23)c1 | ? | -3.5% | . | . | . | .
CC1CCc2nc(NC(=O)CN3CCOCC3)sc2C1 (configuration not stated) | 1.9 | 1.6% | -10.8% | -1.1% | 26.2% | 2.3%
O=[N+]([O-])c1cccc(/C=N\N=C2c3ccccc3-c3ccccc32)c1O | -53.9* | ? | ? | 26.1% | ? | 8.3%
CCc1ccc(CN(C)CC(=O)Nc2ccccc2[N+](=O)[O-])cc1 | 35.4 | 5.6% | ? | -2.5% | -23.8% | ?
CCC1CCCCN1CCCNC(=O)c1ccc(CS(=O)(=O)c2ccccc2C)o1 (configuration not stated) | -0.1 | ? | -19.9% | -4.4% | 23.8% | 0.0%
COc1ccc(NC(=O)C2CCN(S(=O)(=O)c3cn(C)cn3)CC2)cc1Cl | . | . | -8.6% | 7.6% | 11.2% | 0.6%
CCC(=O)Nc1nnc(S(=O)(=O)N(C)Cc2ccco2)s1 | -8.7 | 26.7µM* | ? | -5.9% | 19.2% | -9.4%
COC(=O)c1ccc2nc(-c3ccc(F)cc3)c(Cc3ccc(OC)cc3C)n2c1 | 5.9 | -2.0% | . | . | . | .
O=C(CSc1nc2ncc(Cl)cc2[nH]1)c1ccc2c(c1)OCO2 | -10.9 | -9.4% | -16.6% | -16.3% | 22.2% | -20.8%
CCc1ccc(C(=O)c2cn(CC(=O)Nc3ccc(F)c(F)c3)c3cc(OC)c(OC)cc3c2=O)cc1 | . | . | -22.8% | -19.7% | 12.2% | 79.4µM*
COc1ccc(NC(=O)CN2C(=O)NC(C)(c3ccc4c(c3)OCCO4)C2=O)cc1S(N)(=O)=O (configuration not stated) | 0.1 | 3.4% | -6.3% | -7.1% | 22.4% | .
O=C1/C(=C/c2cccs2)Cc2ccccc21 | 4.4 | -7.4% | 7.9% | -1.5% | 24.5% | -0.9%
O=[N+]([O-])c1cccc(-c2ccc(/C=N/NC(=S)Nc3ccccc3)o2)c1 | 4.7 | -12.8% | -26.7% | -2.3% | -7.9% | 3.5%[57.1 µM]
COc1cc(N=Nc2cccc(S(N)(=O)=O)c2)c2ccccc2c1N | -28.8 | -5.0% | 12.6µM* | -10.0% | 28.2µM* | 12.6µM*
CCC(=O)Nc1cc(Cl)ccc1C(=O)O | -17.2 | -10.3% | 79.4µM* | -3.4% | 26.0% | ?
O=C1c2ccccc2C(=O)N1c1ccc2ccccc2n1 | . | . | -12.2% | . | . | .
Cc1ccc(CSc2nnc(SCC(=O)N/N=C/C=C/c3ccco3)s2)cc1 | ? | -11.2% | -12.8% | -18.5% | 5.5% | 50.1µM*
N#Cc1ccccc1NCC(=O)N1CCN(S(=O)(=O)c2ccccc2)CC1 | 1.8 | -16.0% | -17.4% | -2.9% | 38.7% | -5.4%
COc1ccc(-c2nnc(C(C)Nc3cccc(C(=O)NC4CC4)c3)o2)cc1 (configuration not stated) | -3.1 | -4.7% | -11.0% | -0.1% | 20.7% | .
O=C(C1CC(=O)N(c2ccc(F)cc2)C1)N1CCCCC1 (configuration not stated) | -3.4 | -11.4% | 3.5% | -0.5% | 9.8% | 5.0%
Cc1ccc(CN2c3ccccc3-c3nc(SCC(=O)Nc4c(C)cc(C)cc4C)ncc3S2(=O)=O)cc1 | . | . | 6.5% | 8.3% | 50.1% | -37.1%
COC(=O)[C@]1(C)N[C@H](c2ccc(-c3ccc(OC)cc3)cc2)[C@@H]2C(=O)N(C)C(=O)[C@@H]21 | -2.1 | -10.3% | -20.7% | -0.9% | 56.6% | .
CCCCCOC(=O)CSc1nc2c(c(=O)[nH]c(=O)n2C)n1CCc1ccccc1 | -9.8 | 21.2µM* | 7.9% | 2.5% | -15.0% | -5.8%
SMILES | PI5P4Ka inh | PLK1 PBD inh | JMJD2A Tudor | KAT2A inh | HP1b binding inh | BAZ2B inh
O=C(COc1ccc(F)cc1)N/N=C/c1cccc2cccnc12 | -5.3 | -2.5% | 89.1µM* | . | 35.9% | .
COc1ccc(/C=C2/C(=O)ON=C2c2ccccc2)cc1OC | -59.0* | 1.89µM* | 79.4µM* | -12.4% | 3.8% | ?
C=C(C)C(O)CC/C(C)=C/Cc1c(O)ccc(C(=O)/C=C/c2ccc(O)cc2)c1O (configuration not stated) | -20.1 | 5.6% | ? | -22.1% | -26.8% | .
CCC1CCCCN1CCCNC(=O)Cn1ncc2c(C)n(Cc3ccccc3Cl)c(C)c2c1=O (configuration not stated) | -12.1 | -3.4% | ? | -1.0% | 16.9% | -30.3%
COCCCN(CC(=O)Nc1ccc(N2CCOCC2)cc1)S(=O)(=O)c1ccc(Cl)cc1 | 0.1 | ? | 79.4µM* | 0.4% | ? | .
COc1cc2nc(N3CCNCC3)nc(N)c2cc1OC | ? | -1.8% | ? | -0.6% | ? | -0.8%
CC1=NC(=O)C(N=Nc2ccccc2C(=O)O)N1c1ccccc1 (configuration not stated) | ? | ? | ? | -5.4% | -12.6% | 28.2µM*
CCOc1ccc2nc(N(CCN(C)C)C(=O)c3cc4ccccc4cc3OC)sc2c1 | -11.9 | -9.4% | 39.8µM* | -5.6% | ? | ?
S=C(Nc1ccc(Cl)cc1Cl)N1CCCCC1 | 4.4 | -5.2% | -6.7%[57.1 µM] | -2.2% | ? | 6.5%
CC(=O)c1c(C)[nH]c(C(=O)CSc2nnc(-c3ccco3)n2Cc2ccccc2)c1C | -4.3 | -13.7% | -13.7%[57.1 µM] | -2.3% | 8.6% | 50.1µM*
CC1CCN(c2ccc([N+](=O)[O-])cc2C(=O)NCC2CCCO2)CC1 (configuration not stated) | -5.0 | -13.9% | -4.4% | -1.6% | 23.9% | -13.1%
O=C1CN(S(=O)(=O)c2cc(Br)ccc2Br)CCN1 | 0.5 | -3.4% | -11.0% | 0.3% | 36.5% | .
O=C(O)c1ccc(N/N=C/c2cccc3cccnc23)cc1 | 1.7 | -19.6% | -5.1%[11.4 µM] | -1.2% | 87.0% | 70.8µM*
CN1CCN(C(=O)CCCN2C(=O)/C(=C/c3cccc(Br)c3)SC2=S)CC1 | 1.6 | ? | 35.5µM* | -11.7% | 39.8µM* | 44.7µM*
CC(=O)c1ccc(NS(=O)(=O)c2cc3c(cc2C)N(C)CCO3)cc1 | -10.8 | 23.8µM* | ? | -4.5% | -3.7% | ?
CCCCN1CCCc2cc(CN(CCCN3CCOCC3)C(=O)Nc3ccc(CC)cc3)ccc21 | . | . | 7.94µM* | -6.6% | -12.8% | ?
Cc1ccc(N=N/C(=C\O)C(=O)c2ccc(Cl)cc2)cc1 | -5.4 | 23.8µM* | -34.6%[11.4 µM] | -24.5% | ? | 11.2µM*
